Reference: PubChem BioAssay (NCATS)
Inconclusive results are not listed. A number with no mark means an inactive call. The call rests on the fitted dose curve; in most records, active means well fitted inhibition curve with a large enough effect; inconclusive means small, poorly fitted or top-dose-only effect, or effect the other way; inactive means flat fitted curve, though single readings scatter.

molecular target: ATP-dependent 6-phosphofructokinase (Trypanosoma brucei brucei) (UniProt O15648); assay: qHTS Assay to Find Inhibitors of T. brucei phosphofructokinase: hit validation (AID 492961);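 further: luminescence reports ADP formed as PFK phosphorylates fructose-6-phosphate with ATP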; conditions: T. brucei PFK, ADP-Glo luminescence; series mostly up to 51.4 µM; activity change, negative = inhibition: at the top concentration
Description: NIH Molecular Libraries Probe Production Network [MLPCN] NIH Chemical Genomics Center [NCGC] Grant: 1 R03 MH092153-01 PI Name: Malcolm Walkinshaw, University of Edinburgh NCGC Assay Overview: Various species of the protozoan family Trypanosomatidae are responsible for a range of serious human diseases in tropical and subtropical areas of the world. […] Many of the disorders caused by trypanosomatids are fatal if left untreated, but most currently used drugs are inefficient and toxic. […] Oxidative metabolism involving the mitochondrial tricarboxylic acid cycle and oxidative phosphorylation are repressed in these parasites, and recent RNA interference (RNAi) experiments have shown that even partial depletion of certain individual glycolytic enzymes can lead to the death of cultured parasites. One such glycolytic enzyme, phosphofructokinase (PFK), catalyzes the formation of fructose-1,6-bisphosphate (F1,6BP) and ADP from fructose-6-phosphate (F6P) and ATP, and in many metabolic circumstances makes an important contribution to the control of flux through the glycolytic pathway. As a specific glycolytic target, PFK is particularly attractive as it catalyzes the first irreversible step in glycolysis, and structural and kinetic studies have shown very substantial and essential differences from corresponding host enzymes, allowing for the discovery of parasite-selective inhibitors. The goal of this screen is to find small-molecule inhibitors of T. brucei PFK using a biochemical assay that measures PFK activity as a function of ADP production. A luminescence-based assay for T. brucei PFK activity has been developed which uses luciferase to detect production of ADP. Traditional luciferase-based nucleotide detection reagents rely on ATP production as a direct substrate for the luciferase reaction; however, PFK catalyzes the transfer of a phosphate from ATP to F6P, resulting in the net depletion of ATP. To directly measure the ADP product of the PFK reaction, we used the ADP-Glo detection kit (Promega), which utilizes two separate reactions to 1) deplete all remaining uncatalyzed ATP and 2) convert all remaining ADP to ATP, which is then detected through a traditional luciferase-coupled reaction. Compounds were screened as a concentration-titration series that ranged from 57 uM to 0.7 nM.
NCGC Assay Protocol Summary: Substrate buffer was dispensed into white, solid 1536-well plates at 3uL/well in 0.1M triethanolamine (TEA) buffer, pH 8.0, containing final concentrations of 5 mM MgCl2, 0.01% Tween20, 0.5 mM fructose-6-phosphate (F6P) and 0.1mM ATP. Then, 23 nL of compounds or DMSO were delivered to each well using a pin tool. One uL T. brucei PFK (0.1M TEA, 0.01% Tween20, 0.1% bovine serum albumin (BSA) and 1.25nM PFK, final concentrations) was then dispensed, and plates were incubated at room temperature for 45 min. The luminescent detection reagent, ADP-Glo (Promega), was then added in two steps: the first reagent, ADP-Glo (which converts remaining uncatalyzed ATP), was added at 2.5uL/well and incubated for ten minutes at room temperature, and the second component, Kinase Detection reagent (which converts ADP to ATP as a substrate for luciferase-based luminescence), was added immediately after at 5uL/well, followed by one final ten minute room temperature incubation. The plates were measured on a ViewLux plate reader for luminescent signal using a clear filter with a one second exposure. The %Activity was determined from the corrected luminescence values. As no specific T. brucei PFK inhibitors have been identified in the literature, 1x (1.25nM) and 0x PFK enzyme controls (untreated) were included to normalize %Activity of identified inhibitors; 0x enzyme values corresponded to 100%Activity (full inhibition), while 1x PFK enzyme values were used to normalize 0%Activity (no inhibition). Concentration-response curves were fitted to the signals arising from the resulting luminescence. […]

ATP-dependent 6-phosphofructokinase (Trypanosoma brucei brucei), sequence (O15648 whole entry, looked up): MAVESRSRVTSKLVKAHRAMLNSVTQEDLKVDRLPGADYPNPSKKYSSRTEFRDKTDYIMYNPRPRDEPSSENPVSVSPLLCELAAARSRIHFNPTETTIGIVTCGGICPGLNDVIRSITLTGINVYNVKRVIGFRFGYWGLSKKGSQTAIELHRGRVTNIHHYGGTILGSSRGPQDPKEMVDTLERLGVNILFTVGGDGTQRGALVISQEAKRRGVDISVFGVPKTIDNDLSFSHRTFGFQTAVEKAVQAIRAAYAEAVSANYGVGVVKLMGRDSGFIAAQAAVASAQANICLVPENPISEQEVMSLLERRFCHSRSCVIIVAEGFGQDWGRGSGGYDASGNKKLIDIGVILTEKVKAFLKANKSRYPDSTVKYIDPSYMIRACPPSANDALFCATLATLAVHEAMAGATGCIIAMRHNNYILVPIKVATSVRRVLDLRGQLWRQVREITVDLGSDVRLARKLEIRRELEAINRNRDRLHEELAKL

Compared with CC[N+](C)(CC)CCOC(=O)C1c2ccccc2Oc2ccccc21, Nc1ccc(C(=O)Oc2ccccc2)c(O)c1 is higher in “activity change, negative = inhibition” value: 3.04% for the first, 6.18% for the second.

First: O=C(O)Cc1cn(-c2ccccc2)nc1-c1ccc(Cl)cc1
Second: O=C(O)Cc1ccc(CCNS(=O)(=O)c2ccc(Cl)cc2)cc1
The “activity change, negative = inhibition” value of the first is higher: 0.907% for the first, 0% for the second.

First: O=C(c1ccccc1)C(O)c1ccccc1 (stereo not given)
Second: O=C(OOC(=O)c1ccccc1)c1ccccc1
The “activity change, negative = inhibition” value of the first is lower: 1.63% for the first, 2.45% for the second.

Compared with Cc1c(Cn2ccnc2)c2ccccc2n1CCC(=O)O, O=C(O)Cn1c(C(=O)Nc2nc(-c3ccccc3Cl)cs2)cc2ccccc21 is higher in “activity change, negative = inhibition” value: 9.17% for the first, 17.4% for the second.

Going from Cc1ncc(CO)c(CN)c1O to Cc1cccc(C(=O)O)c1O, the “activity change, negative = inhibition” value falls from 8.7% to 5.01%.

Compared with O=C(NCN1CCOCC1)c1cnccn1, O=C(NCCCN1CCOCC1)c1ccc(Cl)cc1 is lower in “activity change, negative = inhibition” value: 23.3% for the first, 0% for the second.

Going from CC(C(=O)O)c1ccc2c(c1)Cc1cccnc1O2 (stereo not given) to CCN(CC)S(=O)(=O)c1ccc(C(=O)O)cc1, the “activity change, negative = inhibition” value falls from 0% to -1.05%.

Going from CCc1nnc(NS(=O)(=O)c2ccc(N)cc2)s1 to Cc1ccc(S(=O)(=O)NC(=O)NC2CCCCCCC2)cc1, the “activity change, negative = inhibition” value falls from 3.67% to -5.32%.

Going from Cc1cc(=O)[nH]c(=S)[nH]1 to Cc1ccc(C(C)C)c(O)c1, the “activity change, negative = inhibition” value falls from 9.83% to 1.73%.

Compared with NS(=O)(=O)c1cc(-c2nn[nH]n2)c(NCc2cccs2)cc1Cl, O=C1c2ccccc2C(=O)C1c1ccc(Br)cc1 is higher in “activity change, negative = inhibition” value: -5.03% for the first, 3.15% for the second.

Compared with O[C@@H]1CO[C@H]2[C@@H]1OC[C@@H]2O, O=c1[nH]c2cc(C(F)(F)F)c(N3CCOCC3)cc2n(CP(=O)(O)O)c1=O is higher in “activity change, negative = inhibition” value: -3.03% for the first, -2.32% for the second.

Going from NC(=O)c1ccc([N+](=O)[O-])cc1Cl to OCc1ccc(Cl)cc1Cl, the “activity change, negative = inhibition” value falls from 13.1% to 0%.

First: c1ccc2[nH]ccc2c1
Second: COC(=O)c1ccccc1C(=O)c1ccc(OCCN2CCCCC2)cc1
The “activity change, negative = inhibition” value of the first is lower: -2.83% for the first, 10.7% for the second.

Going from O=C(O)c1ccc[n+]([O-])c1 to CC1CCN(CCCC(=O)c2ccc(F)cc2)CC1, the “activity change, negative = inhibition” value falls from 20% to 17%.

First: NC(=O)CCCCC1CCSS1 (stereo not given)
Second: CCCCCC(N)=O
The “activity change, negative = inhibition” value of the first is lower: 0.89% for the first, 9.16% for the second.

Going from Cc1cc(-n2nc3ccc(Cl)cc3n2)c(O)c(C(C)(C)C)c1 to CC(=O)OCC(COC(C)=O)OC(C)=O, the “activity change, negative = inhibition” value falls from 4.59% to -4.2%.

With CCCCCCCCCCCCCCCCC(C(=O)O)C(O)(CC(=O)O)C(=O)O (stereo not given) the “activity change, negative = inhibition” value was 3.37%.

First: C[C@@H]1CCC[C@H](C)N1
Second: CCN(CC)CCc1nc(-c2ccccc2)no1
The “activity change, negative = inhibition” value of the first is higher: -3.15% [at 24.3 µM] for the first, -4.43% [at 24.3 µM] for the second.

Going from NCc1ccc(S(N)(=O)=O)cc1 to O=C(O)COC(=O)Cc1ccccc1Nc1c(Cl)cccc1Cl, the “activity change, negative = inhibition” value rises from -4.24% [at 24.3 µM] to -4.03% [at 24.3 µM].

First: CCc1cccc(CC)c1NC(=O)CN(CC(=O)O)CC(=O)O
Second: CCCCC1(COC(=O)CCC(=O)O)C(=O)N(c2ccccc2)N(c2ccccc2)C1=O
The “activity change, negative = inhibition” value of the first is higher: 10.2% [at 24.3 µM] for the first, -2.08% [at 24.3 µM] for the second.

For NS(=O)(=O)c1cc2c(cc1C(F)(F)F)NCNS2(=O)=O, the “activity change, negative = inhibition” value was 3.03% [at 24.3 µM].
